AMPAR-TARP mod – modulates AMPAR-stargazin complexes; O88602+P19491; HEK293 GluA2+stargazin, membrane potential dye (FDSS), glutamate EC50; hits were called plate by plate, in both directions; 40,000 tested, 3.5% active; calls only at 30 µM;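 active = any of four per-well response measures lying three or more SD from its plate-wide compound average, in either direction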
GIRK2 act – GIRK2 channel activators by thallium flux | P48051 | HEK293 GIRK2/NPY4 cells, thallium flux fluorescence | activation (% efficacy), % for hits at 37.5 µM | 34,000 tested, under 10 active;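 active = primary screen hit, no activity in plain HEK293 cells, and in GIRK2-only cells above 5% efficacy rising with concentration; inactive = the rest, including fluorescent compounds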;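 also: efficacy is normalized control-subtracted fluorescence 15 s after thallium addition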
An asterisk follows results filed as active; i = inactive; nt = no result shown; + = active, no number; ! = not active in a repeat; [ ] = remark or other dose. The sample as a whole holds a higher share of hits than the screen did.

SMILES	AMPAR-TARP mod	GIRK2 act
CC(O)CNc1nc2c(c(=O)[nH]c(=O)n2C)n1CC(O)COc1ccc(Cl)cc1 (stereo not drawn)	i	nt
NC(=O)c1ccc(NC(=O)CN2C(=O)c3ccccc3S2(=O)=O)cc1	i	i
Cc1cc(C(=O)NCC(C)(O)c2ccc3c(c2)OCO3)no1 (stereo not drawn)	i	i
Cc1cc(-c2nnc(NC(=O)c3cc(Cl)sc3Cl)o2)nn1C	i	i
COc1ccccc1OCC(=O)Nc1cc(C)nn1-c1nc2c(cnn2-c2cccc(C)c2C)c(=O)[nH]1	nt	i
COC(=O)c1ccc(CSc2nnc(-c3cn(C)nc3OC)n2C)cc1	i	i
Cc1ccc2nc(NCc3cccnc3)nc(-c3ccccc3)c2c1	nt	i
CSc1cccc(NC(=O)C(=O)NCCCc2ccccc2)c1	i	nt
COc1ccc(CCC(=O)Nc2ccc(N3CCCCC3=O)c(OC)c2)cc1	i	i
COc1ccc(NC(=O)CSc2nc3c(-c4ccccc4)c[nH]c3c(=O)n2C)c(OC)c1	nt	i
O=C(c1ccc2c(c1)OCCO2)N(CCCn1ccnc1)c1nc2c(F)cccc2s1	i	i
CNC(=O)C(=O)NCC1(c2ccc(OC)cc2)CCCC1	i	i
O=C(Nc1ccc2cn[nH]c2c1)c1ccc(=O)[nH]n1	+	i
COc1ccc(OC)c(-c2ccc(=O)n(Cc3ccccc3)n2)c1	i	i
CCc1nc(-n2nc(C)cc2N)c2c3c(sc2n1)CCC3	+	i
Cn1c(=O)c2cc(C(=O)NCCCCO)sc2n(C)c1=O	+	i
CCOc1cn(-c2ccc(F)cc2)nc1C(=O)NC1CCCCC1C (stereo not drawn)	+	i
Cc1ccc(C(=O)Nc2nnc(-c3cc(C)n(C)n3)o2)cc1C	i	i
O=C(CC1CSc2nc3c(cnn3-c3ccccc3)c(=O)n21)NC1CCCC1 (stereo not drawn)	i	i
Cc1cccc(N2CCCn3c2nc2c3c(=O)n(CC(N)=O)c(=O)n2C)c1	i	nt
COc1cc(OC)cc(C(=O)Nc2nnc(-c3cc(C)n(C)n3)o2)c1	+	i
CCOc1cccc2sc(N(Cc3ccccn3)C(=O)c3nn(C)cc3C)nc12	+	i
Cc1nnsc1C(=O)N1CCN(c2ccc(-c3ccccn3)nn2)CC1	i	i
Cc1cc(OCC(O)CN2CC(C)OC(C)C2)ccc1Cl (stereo not drawn)	i	i
CCS(=O)(=O)c1ccc(CC(=O)N2CCN(c3nc4c(C)ccc(Cl)c4s3)CC2)cc1	+	nt
SMILES	AMPAR-TARP mod	GIRK2 act
COc1cccc(C(=O)Nc2ccc3c(c2)CCCN3S(C)(=O)=O)c1OC	i	nt
CC(c1ccccc1)n1c(N2CCCCC2)nc2c1c(=O)n(C)c(=O)n2C (stereo not drawn)	+	i
CC(O)(CNS(=O)(=O)c1ccc(OC(F)(F)F)cc1)c1ccc2c(c1)OCO2 (stereo not drawn)	i	i
CC(C)(C)n1nc2c(c1-n1cccc1)CN(C(=O)c1cc3ccccc3oc1=O)C2	+	i
CC(O)(CNC(=O)Nc1ccccc1Cl)c1ccc2c(c1)OCO2 (stereo not drawn)	i	i
O=C(Nc1ccc2c(c1)N(C(=O)C1CC1)CC2)c1cc(Br)ccc1Cl	i	i
Cn1nc(C2CCCN(C(=O)c3cccc(-n4cnnn4)c3)C2)n(-c2ccccc2)c1=O (stereo not drawn)	i	i
Cc1ccc(COc2ccccc2-n2c(C)c(C)n3c4c(=O)n(C)c(=O)n(C)c4nc23)cc1	i	nt
Cc1cc(C(=O)Nc2sc3c(c2-c2nc4ccccc4s2)CCN(Cc2ccccc2)C3)on1	+	nt
CCN(CC)CCn1c(SCC#N)nc2cc(C(=O)OC)ccc2c1=O	+!	i
COc1ccc(-n2nnc3c(N4CCN(C(=O)c5cccc6ccccc56)CC4)ncnc32)cc1	+	nt
O=S(=O)(NCC1CCN(c2ncccn2)CC1)c1ccccc1Cl	i	i
O=C(/C=C/c1cccs1)Nc1ccc(CC(=O)NCC(F)(F)F)cc1	nt	i
CCC(=O)N(CCC1(c2ccc(OC)cc2)CCOC(C)(C)C1)Cc1ccc(Cl)cc1 (stereo not drawn)	+	nt
O=C(NCc1ccsc1)c1cccc(C(F)(F)F)c1	+	i
COc1cccc(C(=O)NCCNc2ccc(Nc3cc(C)ccn3)nn2)c1OC	nt	i
O=C(NCc1cccs1)NCC(O)c1ccc(C(F)(F)F)cc1 (stereo not drawn)	i	nt
Cn1cccc1C(O)CNC(=O)c1ccsc1 (stereo not drawn)	i	i
CCn1nnc2c(N3CCN(c4ccccc4F)CC3)ncnc21	i	i
COc1ccc(OC)c(-c2ccc(=O)n(Cc3ccc([N+](=O)[O-])cc3)n2)c1	+	i
COc1ccc(CCC(=O)NCC(C)(O)c2ccccc2)cc1 (stereo not drawn)	i	i
O=C(CN1C(=O)CCC1=O)Nc1ccc2cn[nH]c2c1	i	i
O=C(NCCC(O)c1ccccc1)c1cccs1 (stereo not drawn)	i	i
O=C(Cc1c[nH]c2ccccc12)Nc1onc2c1CSC2	i	i
CCCC(CCC)C(=O)N1CCN(c2ncnc3c2nnn3-c2ccc(Cl)cc2)CC1	i	i
SMILES	AMPAR-TARP mod	GIRK2 act
CCOC(=O)N1CCc2nc(NC(=O)c3cccs3)sc2C1	i	i
O=C(CSCc1ccccc1)NCC1CCN(C(=O)c2cc3ccccc3o2)CC1	i	i
CCOc1ccc(S(=O)(=O)Nc2ccc(CC(N)=O)cc2)cc1C	i	i
O=C(Nc1ccc(N2CCCS2(=O)=O)cc1)Nc1cccc(Cl)c1	+	i
CCn1c(-n2nc(C)cc2C)nc2c1c(=O)n(CCOC)c(=O)n2C	i	nt
O=C(NCC1COC2(CCCCC2)O1)c1cc(Cl)ccc1Cl (stereo not drawn)	i	i
COc1cccc(NC(=O)Nc2ccc3c(c2)N(C(=O)c2ccccc2)CCC3)c1OC	nt	i
COc1ccc(Cl)cc1NC(=O)Nc1ccc(CN2CCN(C)CC2)cc1	i	14%*[75 µM]
Cc1ccc(Cl)cc1S(=O)(=O)NCC(c1cccn1C)N(C)C (stereo not drawn)	i	i
CCSc1ccccc1C(=O)N1CCN(c2ncnc3c2nnn3-c2ccc(Cl)cc2)CC1	i	nt
CCOc1ccc2ccccc2c1C(=O)NCC(O)c1ccc(C(F)(F)F)cc1 (stereo not drawn)	nt	i
O=C(Nc1ccc2c(c1)CN(S(=O)(=O)c1ccccc1)CC2)c1ccc2nsnc2c1	+	i
COCCn1c(-c2ccc([N+](=O)[O-])cc2)nc2sc3ccccc3c(=O)c2c1=O	+	i
CCN1CC(c2nc3ccccc3n2Cc2ccc(Cl)cc2Cl)CC1=O (stereo not drawn)	+	nt

Screening results: PubChem BioAssay, several laboratories
